Measured values reported in PubChem BioAssay (Tox21).
Records with an inconclusive call do not appear. Where a structure was tested more than once in an assay, its records may differ in their call. The source made the active and inactive calls. Unless noted, the call rests on the fitted dose curve; in most records, active means well fitted curve in the direction sought with a large enough effect in the repeat runs; inconclusive means weak or mixed curves; inactive means no such curve, though single readings can be large; an effect the other way counts as inactive or inconclusive.

Tests used:
[1] = qHTS assay to identify small molecule agonists of the peroxisome proliferator-activated receptor delta (PPARd) signaling pathway - cell viability counter screen (AID 743211); further: nearly all actives have a fitted effect of over 55% in size; further: potency means the concentration at half of the fitted maximal effect
Summary of the method: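 HEK293H PPARd-bla, 3000 cells/well; 5 h preincubation 37C/5% CO2; cpd in DMSO, 17 h 37C; B/G FRET substrate 2 h RT; CellTiter-Glo 30 min RT, luminescence.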

[2] = qHTS assay to identify small molecule antagonists of the peroxisome proliferator-activated receptor delta (PPARd) signaling pathway - cell viability counter screen (AID 743213); further: nearly all actives have a fitted effect of over 50% in size; further: potency means the concentration at half of the fitted maximal effect
Summary of the method: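 In this counter screen, HEK293H cells carrying a UAS-beta-lactamase reporter are co-treated with test compounds and 300 nM L165041 (final) for 17 h at 37 C; cell viability is quantified by CellTiter-Glo luminescence.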

[3] = target: Peroxisome proliferator-activated receptor delta (Homo sapiens) (UniProt Q03181); assay: qHTS assay to identify small molecule antagonists of the peroxisome proliferator-activated receptor delta (PPARd) signaling pathway (AID 743215; active means well fitted inhibition curve with a large enough effect in the signal ratio in the repeat runs, not every such curve was filed as active; the % refers to the signal ratio;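 further: cells stimulated with agonist L165041 at 300 nM final during compound exposure; series mostly up to about 62 µM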)
Peroxisome proliferator-activated receptor delta (Homo sapiens), sequence (Q03181 whole entry, looked up): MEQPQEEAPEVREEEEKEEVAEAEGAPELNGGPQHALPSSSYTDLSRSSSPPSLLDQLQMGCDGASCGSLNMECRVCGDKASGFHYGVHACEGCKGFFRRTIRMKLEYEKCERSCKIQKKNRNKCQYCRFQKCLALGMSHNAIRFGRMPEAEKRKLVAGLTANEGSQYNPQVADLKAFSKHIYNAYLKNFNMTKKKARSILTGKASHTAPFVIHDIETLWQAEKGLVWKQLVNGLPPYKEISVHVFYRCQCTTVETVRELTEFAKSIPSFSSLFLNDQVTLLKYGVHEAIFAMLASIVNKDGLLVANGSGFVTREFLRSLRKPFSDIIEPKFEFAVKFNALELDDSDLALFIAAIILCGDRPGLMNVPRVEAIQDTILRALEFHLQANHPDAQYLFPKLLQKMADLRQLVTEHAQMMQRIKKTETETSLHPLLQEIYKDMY
Summary of the method: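 HEK293H UAS-bla, PPARd; agonist L165041 300 nM final with cpd in DMSO; 37 C 17 h; FRET substrate, RT 2 h; fluorescence intensity.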

[4] = qHTS assay to identify small molecule agonists of the farnesoid-X-receptor (FXR) signaling pathway - cell viability counter screen (AID 743218); further: nearly all actives have a fitted effect of over 45% in size
Summary of the method: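 Parallel cytotoxicity test: compound-treated (16 h, 37 C) HEK 293T FXR-bla reporter cells were lysed with CellTiter-Glo and luminescence recorded.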

[5] = qHTS assay to identify small molecule antagonists of the farnesoid-X-receptor (FXR) signaling pathway - cell viability counter screen (AID 743221; active means well fitted cell-killing curve with a large enough effect in the repeat runs, not every such curve was filed as active; further: nearly all actives have a fitted effect of over 50% in size)
Summary of the method: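 Luminescence from CellTiter-Glo measures cytotoxicity in GeneBLAzer FXR-UAS-bla HEK 293T cells. Cells were exposed to compounds with 50 uM chenodeoxycholic acid (final) for 16 h at 37 C, in wells also used for the reporter readout.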

[6] = target: Vitamin D3 receptor (Homo sapiens) (UniProt P11473); assay: qHTS assay to identify small molecule agonists of the vitamin D receptor (VDR) signaling pathway (AID 743222; calls by dose curve)
Vitamin D3 receptor (Homo sapiens), sequence (P11473 whole entry, looked up): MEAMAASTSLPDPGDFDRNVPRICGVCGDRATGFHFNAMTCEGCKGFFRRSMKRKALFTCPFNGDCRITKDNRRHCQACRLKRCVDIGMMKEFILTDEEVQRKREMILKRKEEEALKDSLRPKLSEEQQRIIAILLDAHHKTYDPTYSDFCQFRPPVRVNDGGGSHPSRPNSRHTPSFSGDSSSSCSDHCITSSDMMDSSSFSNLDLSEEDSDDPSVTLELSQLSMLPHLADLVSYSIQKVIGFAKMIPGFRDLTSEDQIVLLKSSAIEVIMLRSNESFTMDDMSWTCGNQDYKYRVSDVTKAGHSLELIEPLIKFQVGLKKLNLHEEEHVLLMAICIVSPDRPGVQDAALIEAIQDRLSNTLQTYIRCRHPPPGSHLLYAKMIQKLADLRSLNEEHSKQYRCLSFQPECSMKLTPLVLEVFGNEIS
Summary of the method: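 In VDR-bla cells, compound-induced beta-lactamase expression is quantified by FRET substrate fluorescence. Treatment lasts 16 h at 37C; substrate develops 2 h at room temperature.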

[7] = target: Vitamin D3 receptor (Homo sapiens) (UniProt P11473); assay: qHTS assay to identify small molecule antagonists of the vitamin D receptor (VDR) signaling pathway (AID 743223; active means well fitted inhibition curve with a large enough effect in the signal ratio in the repeat runs, not every such curve was filed as active; the % refers to the signal ratio)
Summary of the method: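 Antagonist mode uses 1alpha,25-dihydroxyvitamin D3 at 3 nM final as stimulus. VDR-bla cells receive compounds in DMSO, incubate 16 h at 37C, then a beta-lactamase FRET substrate for 2 h at room temperature before fluorescence measurement.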

[8] = qHTS assay to identify small molecule agonists of the vitamin D receptor (VDR) signaling pathway - cell viability counter screen (AID 743224); further: nearly all actives have a fitted effect of over 50% in size; further: potency means the concentration at half of the fitted maximal effect
Summary of the method: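 Plated VDR-bla cells (4 h, 37C) received compound, incubated 16 h, then LiveBLAzer substrate 2 h RT; CellTiter-Glo added afterwards, luminescence read at 30 min.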

[9] = qHTS assay to identify small molecule antagonists of the vitamin D receptor (VDR) signaling pathway - cell viability counter screen (AID 743225); further: nearly all actives have a fitted effect of over 50% in size
Summary of the method: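 Read-out: CellTiter-Glo luminescence measured 30 min after reagent addition at room temperature. Cells were VDR-bla HEK 293T exposed 16 h at 37C, 5% CO2, to compound with 3 nM final calcitriol agonist.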

[10] = qHTS assay to identify small molecule agonists of the NFkB signaling pathway (AID 1159509; active means well fitted curve in the direction sought with a large enough effect in the signal ratio in the repeat runs, not every such curve was filed as active; the % refers to the signal ratio; further: series mostly up to about 61 µM)
Summary of the method: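 NFkB-bla ME-180 cells with a beta-lactamase reporter under an NF-kB response element were plated overnight, treated with compounds in DMSO for 5 hr at 37 C, then loaded with FRET substrate for 1.5 hr at room temperature.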

[11] = qHTS assay to identify small molecule agonists of the endoplasmic reticulum stress response signaling pathway (AID 1159516; active means well fitted activation curve with a large enough effect in the signal ratio in the repeat runs, not every such curve was filed as active; the % refers to the signal ratio)
Summary of the method: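 An ESRE-bla HeLa cell assay: compounds were pin-transferred from DMSO onto overnight-plated cells and left 5 hr at 37 C. Substrate was then loaded for 2 hr at room temperature before reading fluorescence at 460 nm and 530 nm.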

[12] = qHTS assay to identify small molecule agonists of the endoplasmic reticulum stress response signaling pathway - cell viability counter screen (AID 1159517; calls by dose curve)
Summary of the method: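 Luminescence readout: CellTiter-Glo, 30 min RT, same wells as the ESRE-bla reporter read. HeLa ESRE-bla, 1,500 cells/well, o/n 37 C; cpd 5 hr 37 C/5% CO2.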

[13] = qHTS assay to identify small molecule antagonists of the retinoid-related orphan receptor gamma (ROR-gamma) signaling pathway - cell viability counter screen (AID 1159520); further: nearly all actives have a fitted effect of over 50% in size; further: potency means the concentration at half of the fitted maximal effect
Summary of the method: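 Tet-on ROR gamma CHO cells (1,000/well) were plated 4 hr, given compounds in DMSO for 2 hr at 37 C, then induced with 1 uM final doxycycline for 16 hr. Viability was read as ATP by CellTiter-Glo luminescence after 30 min.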

[14] = target: Nuclear receptor ROR-gamma (Homo sapiens) (UniProt P51449); assay: qHTS assay to identify small molecule antagonists of the retinoid-related orphan receptor gamma (ROR-gamma) signaling pathway (AID 1159521; further: nearly all actives have a fitted effect of over 50% in size; further: potency means the concentration at half of the fitted maximal effect)
Summary of the method: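 CHO Tet-on RORγ, RORE-luc reporter. Cpd 2 h pre-incubation, then dox hyclate 1 uM final, 16 h, 37 C/5% CO2. ONE-Glo luminescence; decrease = antagonist.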

[15] = qHTS assay to identify small molecule agonists of the AP-1 signaling pathway (AID 1159526; calls by dose curve)
[16] = qHTS assay to identify small molecule agonists of the AP-1 signaling pathway - cell viability counter screen (AID 1159525; calls by dose curve; further: nearly all actives have a fitted effect of over 55% in size)
Summary of the method: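 ME-180 AP-1-bla, 2500 cells/well, Opti-MEM + 0.5% dialyzed FBS; overnight 37 °C; cpd 15-pt titration, 5 h 37 °C; CellTiter-Glo 30 min RT; luminescence read; normalised to TOAB and DMSO controls.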

[17] = target: Peroxisome proliferator-activated receptor delta (Homo sapiens) (UniProt Q03181); assay: qHTS assay to identify small molecule agonists of the peroxisome proliferator-activated receptor delta (PPARd) signaling pathway (AID 743212; calls by dose curve)
Summary of the method: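 GeneBLAzer PPARd UAS-bla HEK293H cells (beta-lactamase reporter under UAS control), plated and rested 5 h at 37 C, then exposed to compounds in DMSO at 37 C; LiveBLAzer B/G FRET substrate added, 2 h room temperature, fluorescence read.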

[18] = target: Bile acid receptor (Homo sapiens) (UniProt Q96RI1); assay: qHTS assay to identify small molecule agonists of the farnesoid-X-receptor (FXR) signaling pathway (AID 743220; active means well fitted activation curve with a large enough effect in the signal ratio in the repeat runs, not every such curve was filed as active; the % refers to the signal ratio)
Bile acid receptor (Homo sapiens), sequence (Q96RI1 whole entry, looked up): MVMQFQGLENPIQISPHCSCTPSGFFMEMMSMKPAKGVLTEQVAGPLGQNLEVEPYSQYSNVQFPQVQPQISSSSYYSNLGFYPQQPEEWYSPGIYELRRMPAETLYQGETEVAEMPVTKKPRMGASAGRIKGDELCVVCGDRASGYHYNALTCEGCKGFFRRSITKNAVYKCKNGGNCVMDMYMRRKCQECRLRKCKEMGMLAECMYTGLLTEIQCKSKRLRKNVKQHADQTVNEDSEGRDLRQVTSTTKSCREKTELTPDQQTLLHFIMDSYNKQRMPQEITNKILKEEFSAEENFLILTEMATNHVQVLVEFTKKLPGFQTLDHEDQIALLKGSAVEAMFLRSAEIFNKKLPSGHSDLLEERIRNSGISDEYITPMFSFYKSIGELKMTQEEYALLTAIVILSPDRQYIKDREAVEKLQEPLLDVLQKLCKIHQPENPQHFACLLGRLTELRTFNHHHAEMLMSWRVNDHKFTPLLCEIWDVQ
Summary of the method: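 Beta-lactamase reporter under UAS control in GeneBLAzer FXR HEK 293T cells (5000/well) measured with LiveBLAzer FRET substrate after 2 h at room temperature. Compound exposure lasted 16 h at 37C.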

[19] = target: Bile acid receptor (Homo sapiens) (UniProt Q96RI1); assay: qHTS assay to identify small molecule antagonists of the farnesoid-X-receptor (FXR) signaling pathway (AID 743217; active means well fitted inhibition curve with a large enough effect in the signal ratio in the repeat runs, not every such curve was filed as active; the % refers to the signal ratio)
Summary of the method: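 GeneBLAzer FXR-UAS-bla HEK 293T, CDCA-stimulated (50 uM final). Compound treatment 16 h, 37 °C. Detection: beta-lactamase cleavage of B/G FRET substrate, fluorescence.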

Measured: Potency

O=C1c2ccccc2C(=O)C1c1ccc(Br)cc1
inactive: [1] | [2] | [3] | [4] | [5] | [6] | [7] | [8] | [9] | [10] | [11] | [12] | [13] | [14] | [15]

CNC(=O)c1cnn(-c2nc(N)c3ncn([C@@H]4O[C@H](CO)[C@@H](O)[C@H]4O)c3n2)c1
inactive: [1] | [2] | [4] | [5] | [6] | [8] | [9] | [10] | [11] | [12] | [13] | [16] | [15]

C[C@]12CC[C@@H]3c4ccc(O)cc4CC[C@H]3[C@@H]1CC[C@@H]2OC(=O)CCC1CCCC1
active: [13] 43.3 µM
inactive: [17] | [2] | [3] | [4] | [18] | [5] | [6] | [7] | [9] | [10] | [11] | [12]
43.6 µM (active) and inactive: [8]

O=C1Cc2ccccc2N1c1c(Cl)cccc1Cl
inactive: [2] | [3] | [19] | [18] | [5] | [6] | [8] | [10] | [11] | [12] | [13]

O=C(O)CCC(=O)C(=O)O
inactive: [1] | [2] | [4] | [5] | [6] | [7] | [8] | [10] | [11] | [12] | [13] | [14] | [15]

CC(C)Nc1cccnc1N1CCN(C(=O)c2cc3cc(NS(C)(=O)=O)ccc3[nH]2)CC1
inactive: [1] | [2] | [19] | [4] | [5] | [6] | [7] | [8] | [9] | [10] | [11] | [12] | [13] | [15]

Cc1cc(O)ccc1O
inactive: [1] | [17] | [2] | [3] | [19] | [18] | [5] | [6] | [7] | [8] | [9] | [10] | [11] | [12]
active: [14] 24.6 µM

O=C1c2ccccc2C(=O)N1CCc1noc(-c2ccc(CN3CCCCCC3)s2)n1
inactive: [1] | [17] | [2] | [19] | [4] | [5] | [9] | [10] | [11] | [12] | [13] | [15]

C[C@@H](CN(C)C)CN1c2ccccc2Sc2ccccc21
inactive: [3] | [18] | [6] | [8] | [9] | [10] | [11] | [12] | [16]
active: [1] 23.7 µM | [2] 26.6 µM | [14] 26.6 µM
